Inconclusive results are not listed. Where a call stands in place of a potency, no number is given. Activity calls are given as the source filed them. The call rests on the fitted dose curve.
Experiments:
[1] = Primary qHTS for Huh7 cytotoxicity: counterscreen for inhibitors of MERS-S pseudotyped particle cell entry (AID 1479147); settings: outcome: dose series up to 57.1 µM unless noted
[2] = Primary qHTS for Vero E6 cytotoxicity: counterscreen for inhibitors of SARS-S pseudo-typed particle cell entry (AID 1479150); settings: outcome: dose series up to 57.1 µM unless noted

SMILES: O=NCc1ccc([N+](=O)[O-])o1
- Potency [1]: inactive
- Potency [2]: inactive

From PubChem BioAssay (NCATS)
